# Laboratory results from PubChem BioAssay (EPA / NIEHS).
# Results filed as inconclusive are left out. The source holds several records for some structures; these can differ, active in one and inactive in another. Active and inactive are the calls of the source. The calls were made as follows, unless noted: active = hit-call score of the fitted dose curve at least 0.9, where 1 is the maximum; inactive = score below 0.9.
# What was measured:
# [1] = target: Glucocorticoid receptor (Homo sapiens) (UniProt P04150); assay: ATG_GR_TRANS: Attagene TRANS-FACTORIAL HepG2 Assay for human Glucocorticoid Receptor (GR) (AID 2282978; active = hit-call score of the fitted dose curve at least 0.9, where 1 is the maximum;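 also: activators score as hits since higher reporter transcript over DMSO is fitted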); conditions: HepG2 Attagene TRANS GR reporter, mRNA transcription
# How it was run: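 HepG2 cells transiently transfected with GAL4-UAS reporter units and exogenous GR-Gal4 chimera, dosed 24 h. Reporter mRNA by RT-PCR, FAM labeling, HpaI digest and capillary electrophoresis; gain-of-signal fit versus DMSO.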
# [2] = target: Bile acid receptor (Homo sapiens) (UniProt Q96RI1); assay: ATG_FXR_TRANS: Attagene TRANS-FACTORIAL HepG2 Assay for Farnesoid X Receptor (FXR) (AID 2282979; active = hit-call score of the fitted dose curve at least 0.9, where 1 is the maximum;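 also: hits raise reporter mRNA above DMSO so AC50 marks FXR activation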); conditions: HepG2 Attagene TRANS FXR-GAL4 reporter transcription
# How it was run: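 Transient transfection of HepG2 with multiplexed GAL4-UAS reporter units; exogenous FXR-GAL4 chimera. Dose 24 h → TriZol RNA → oligo(dT) RT → PCR, 6-FAM primer extension, HpaI cut → CE. Gain vs DMSO.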
# [3] = target: Oxysterols receptor LXR-alpha (Homo sapiens) (UniProt Q13133); assay: ATG_LXRa_TRANS: Attagene TRANS-FACTORIAL HepG2 Assay for human Liver X Receptor alpha (LXRa) (AID 2282980; active = hit-call score of the fitted dose curve at least 0.9, where 1 is the maximum); conditions: HepG2 Attagene TRANS reporter, LXRa transactivation
# How it was run: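 Transfect HepG2 with GAL4-UAS multiplex reporter constructs (TRANS format, chimeric receptor-GAL4); treat 24 h; extract RNA, reverse-transcribe, PCR-amplify, FAM-label, HpaI-digest; resolve fragments by capillary electrophoresis. Upward response vs DMSO.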
# [4] = target: Oxysterols receptor LXR-beta (Homo sapiens) (UniProt P55055); assay: ATG_LXRb_TRANS: Attagene TRANS-FACTORIAL HepG2 Assay for human Liver X Receptor beta (LXRb) (AID 2282981; active = hit-call score of the fitted dose curve at least 0.9, where 1 is the maximum); conditions: HepG2 Attagene TRANS GAL4-LXRb reporter, mRNA
# How it was run: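 Readout: fluorescent reporter mRNA fragments resolved by capillary electrophoresis after RT-PCR. System: transiently transfected human HepG2, exogenous LXRb-Gal4 chimera driving GAL4-UAS reporter, 24 h dosing. Activity fitted upward against DMSO baseline.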
# [5] = ATG_M_06_TRANS: Attagene TRANS-FACTORIAL HepG2 Assay for M06 Transcription Factor (Internal Marker) (AID 2282983; active = hit-call score of the fitted dose curve at least 0.9, where 1 is the maximum); conditions: HepG2 Attagene TRANS M06 internal marker reporter
# How it was run: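 Background control endpoint: reporter mRNA from transiently transfected HepG2 after 24 h dosing, detected by RT-PCR with capillary electrophoresis fluorescence. Analysed for gain versus DMSO.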
# [6] = ATG_M_32_TRANS: Attagene TRANS-FACTORIAL HepG2 Assay for M32 Transcription Factor (Internal Marker) (AID 2282984; active = hit-call score of the fitted dose curve at least 0.9, where 1 is the maximum;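 also: transcript level of a background control reporter unit measured by RT-PCR and capillary electrophoresis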); conditions: HepG2 Attagene TRANS M32 internal marker reporter
# How it was run: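 Read-out: fluorescent reporter cDNA fragments resolved by capillary electrophoresis after RT-PCR of total RNA. Transfected HepG2 cells were exposed to chemical for 24 h. Activity scored in the positive direction relative to DMSO.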
# [7] = target: Transcriptional activator Myb (Homo sapiens) (UniProt P10242); assay: ATG_Myb_CIS: Attagene CIS-FACTORIAL HepG2 Assay for human Myeloblastosis (Myb) Proto-Oncogene Transcription Factor (AID 2282986); conditions: HepG2 Attagene CIS-FACTORIAL Myb reporter transcription; actives raise or lower the signal
# How it was run: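 Transiently transfected HepG2 cells carrying a multiplexed cis-promoter reporter set report endogenous Myb activity after 24 h compound exposure. Reporter mRNA is read by RT-PCR with capillary electrophoresis of fluorescent products, fitted bidirectionally against DMSO.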
# [8] = target: Nuclear respiratory factor 1 (Homo sapiens) (UniProt Q16656); assay: ATG_NRF1_CIS: Attagene CIS-FACTORIAL HepG2 Assay for human Nuclear Respiratory Factor 1 (NRF1) Orphan Gene (AID 2282987); conditions: HepG2 NRF1 cis-element reporter, Attagene multiplex; actives raise or lower the signal
# How it was run: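 HepG2 cells transiently transfected with multiple cis-regulated reporter units, exposed 24 h. Reporter mRNAs measured by RT-PCR, fluorescent labelling, HpaI digestion and capillary electrophoresis; bidirectional fitting against DMSO.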
# [9] = ATG_NFI_CIS: Attagene CIS-FACTORIAL HepG2 Assay for human Nuclear Factor I (NFI) (AID 2282989); conditions: HepG2 cis-regulatory reporter, NFI response element transcription; actives raise or lower the signal
# How it was run: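 Endogenous TF activity in HepG2 cells transiently transfected with cis-element-driven multiplexed reporter units, read 24 h after dosing. Reporter mRNA quantified by RT-PCR, 6-FAM labelling, HpaI digestion and capillary electrophoresis; bidirectional fit versus DMSO.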
# [10] = target: Myc proto-oncogene protein (Homo sapiens) (UniProt P01106); assay: ATG_Myc_CIS: Attagene CIS-FACTORIAL HepG2 Assay for human Myelocytomatosis (Myc) Proto-Oncogene Transcription Factor (AID 2282990); conditions: HepG2, Attagene cis-reporter transcription factor activity; actives raise or lower the signal
# How it was run: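 Transiently transfected HepG2 cells bearing cis-promoter reporter units for endogenous transcription factors; 24 h exposure. Reporter mRNA measured by RT-PCR, 6-FAM primer extension, HpaI cut and capillary electrophoresis; bidirectional fit relative to DMSO.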
# [11] = ATG_NF_kB_CIS: Attagene CIS-FACTORIAL HepG2 Assay for human Nuclear Factor Kappa B (NF-kB) (AID 2282991); conditions: HepG2 Attagene cis-factorial NF-kB reporter mRNA; actives raise or lower the signal
# How it was run: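 HepG2 cells transfected with cis-promoter-driven reporter units, so endogenous transcription factor activity is measured. Reporter mRNA quantified 24 h after dosing by RT-PCR and capillary electrophoresis, with bidirectional fitting against DMSO.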
# [12] = ATG_NRF2_ARE_CIS: Attagene CIS-FACTORIAL HepG2 Assay for human Nuclear Factor Erythroid 2 Related Factor 2 (NFR2) response to Antioxidant Response Elements (ARE) (AID 2282992); conditions: HepG2 Attagene ARE/NRF2 reporter, transcription factor activity; actives raise or lower the signal
# How it was run: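 Endogenous transcription factor activity read out as reporter transcript levels (RT-PCR plus capillary electrophoresis, fluorescence) in transiently transfected HepG2 cells. Measured at 24 h after dosing; gain or loss of signal fitted versus DMSO.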
# [13] = ATG_Oct_MLP_CIS: Attagene CIS-FACTORIAL HepG2 Assay for human Octamer-Binding Transcription Factor (Oct) (AID 2282993); conditions: HepG2 Attagene cis-factorial Oct reporter, mRNA; actives raise or lower the signal
# How it was run: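 HepG2 cells transiently transfected with cis-element-driven reporter transcription units (endogenous TF activity); 24 h compound exposure. Reporter mRNA quantified by RT-PCR, 6-FAM labelling, HpaI digestion and capillary electrophoresis; bidirectional fit versus DMSO baseline.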
# [14] = target: Cellular tumor antigen p53 (Homo sapiens) (UniProt P04637); assay: ATG_p53_CIS: Attagene CIS-FACTORIAL HepG2 Assay for human p53 Transcription Factor (AID 2282994); conditions: HepG2 p53 cis-element reporter, Attagene mRNA; actives raise or lower the signal
# How it was run: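 Endogenous p53 activity read in transiently transfected HepG2 from a cis-element-driven reporter transcript after 24 h exposure. RNA reverse-transcribed, PCR-amplified, fluorescently labelled and sized by capillary electrophoresis; gain or loss fitted against DMSO baseline.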
# [15] = BSK_3C_TissueFactor: BioMAP Diversity Plus: 3C Assay for Tissue Factor Biomarker Activity (AID 2282997); conditions: BioMAP 3C HUVEC, tissue factor biomarker readout; actives raise or lower the signal
# How it was run: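 After a 24 h chemical exposure of primary human umbilical vein endothelial cells, Tissue Factor levels were quantified by ELISA.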
# [16] = BSK_3C_uPAR: BioMAP Diversity Plus: 3C Assay for Urokinase-type plasminogen activator receptor (uPAR) Biomarker Activity (AID 2282998); conditions: BioMAP 3C HUVEC, uPAR biomarker ELISA; actives raise or lower the signal
# How it was run: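 Primary human umbilical vein endothelial cells, 3C system; surface uPAR measured by ELISA 24 h after dosing. Cytotoxicity via SRB total protein in parallel cultures; bidirectional fit against DMSO.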
# [17] = BSK_3C_VCAM1: BioMAP Diversity Plus: 3C Assay for Vascular cell adhesion molecule 1 (VCAM1) Biomarker Activity (AID 2282999); conditions: BioMAP 3C HUVEC, VCAM1 ELISA, cytokine-stimulated; actives raise or lower the signal
# How it was run: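 HUVEC primary cells, 24 h compound exposure; VCAM-1 by ELISA; gain/loss of signal fitted bidirectionally vs DMSO baseline.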
# [18] = BSK_4H_Eotaxin3: BioMAP Diversity Plus: 4H Assay for Eotaxin 3 Biomarker Activity (AID 2283000); conditions: primary human endothelial cells (HUVEC); actives raise or lower the signal;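 as to outcome: CCL26 protein level quantified by ELISA in parallel with SRB cytotoxicity check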
# How it was run: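 Chemicals were added to human umbilical vein endothelium cultures, and Eotaxin-3 was quantified by ELISA at 24 h. Values were derived by bidirectional fitting with DMSO serving as negative control and activity baseline.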
# [19] = target: human Peroxisome Proliferator-activated Receptor alpha (PPARa), PPARA (gene 5465) (UniProt Q07869); assay: ATG_PPARa_TRANS: Attagene TRANS-FACTORIAL HepG2 Assay for human Peroxisome Proliferator-activated Receptor alpha (PPARa) (AID 2283001; active = hit-call score of the fitted dose curve at least 0.9, where 1 is the maximum)
# How it was run: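 Transient HepG2 transfection, GAL4-UAS reporters, NR-Gal4 chimeras; 24 h compound exposure. Readout: reporter transcripts by RT-PCR, 6-FAM primer extension, HpaI digest, capillary electrophoresis. Positive direction vs DMSO baseline.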
# [20] = target: Nuclear receptor subfamily 4 group A member 2 (Homo sapiens) (UniProt P43354); assay: ATG_NURR1_TRANS: Attagene TRANS-FACTORIAL HepG2 Assay for human Nuclear Receptor Related Protein 1 (NURR1) (AID 2282985; active = hit-call score of the fitted dose curve at least 0.9, where 1 is the maximum); conditions: HepG2 Attagene TRANS reporter, mRNA readout
# How it was run: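 Read-out: reporter mRNA induction by RT-PCR plus capillary electrophoresis with fluorescence detection, after 24 h dosing of transfected HepG2 cells. Exogenous NR-Gal4 chimera activity drives GAL4-UAS reporter; activity fitted upward versus DMSO.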
# Sequence of Oxysterols receptor LXR-beta (Homo sapiens) (P55055 whole entry, looked up, the tested form may be a part): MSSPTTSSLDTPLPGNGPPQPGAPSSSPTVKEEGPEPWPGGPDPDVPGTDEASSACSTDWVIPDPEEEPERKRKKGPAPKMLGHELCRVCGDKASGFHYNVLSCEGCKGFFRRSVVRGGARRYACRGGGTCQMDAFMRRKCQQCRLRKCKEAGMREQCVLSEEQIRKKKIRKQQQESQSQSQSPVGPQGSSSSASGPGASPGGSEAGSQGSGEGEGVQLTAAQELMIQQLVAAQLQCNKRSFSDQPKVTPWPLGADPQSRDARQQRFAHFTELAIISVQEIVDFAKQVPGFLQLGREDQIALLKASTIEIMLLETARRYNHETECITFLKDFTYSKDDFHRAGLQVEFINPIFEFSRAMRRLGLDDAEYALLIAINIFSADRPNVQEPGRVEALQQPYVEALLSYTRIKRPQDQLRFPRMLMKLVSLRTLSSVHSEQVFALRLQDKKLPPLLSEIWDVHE
# Sequence of Bile acid receptor (Homo sapiens) (Q96RI1 whole entry, looked up, the tested form may be a part): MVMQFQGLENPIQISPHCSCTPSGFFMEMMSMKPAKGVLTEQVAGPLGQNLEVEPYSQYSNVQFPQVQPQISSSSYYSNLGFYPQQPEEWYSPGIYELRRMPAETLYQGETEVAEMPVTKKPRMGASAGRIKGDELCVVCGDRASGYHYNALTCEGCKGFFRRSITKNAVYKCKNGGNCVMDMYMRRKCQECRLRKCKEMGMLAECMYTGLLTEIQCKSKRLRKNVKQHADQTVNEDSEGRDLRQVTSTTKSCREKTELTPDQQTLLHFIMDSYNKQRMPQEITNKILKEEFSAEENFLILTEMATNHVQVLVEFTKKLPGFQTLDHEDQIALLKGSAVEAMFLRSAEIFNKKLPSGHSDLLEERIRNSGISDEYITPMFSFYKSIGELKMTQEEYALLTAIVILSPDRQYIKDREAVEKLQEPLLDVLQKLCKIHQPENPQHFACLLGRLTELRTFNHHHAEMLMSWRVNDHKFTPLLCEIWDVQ
# Sequence of Nuclear respiratory factor 1 (Homo sapiens) (Q16656 whole entry, looked up): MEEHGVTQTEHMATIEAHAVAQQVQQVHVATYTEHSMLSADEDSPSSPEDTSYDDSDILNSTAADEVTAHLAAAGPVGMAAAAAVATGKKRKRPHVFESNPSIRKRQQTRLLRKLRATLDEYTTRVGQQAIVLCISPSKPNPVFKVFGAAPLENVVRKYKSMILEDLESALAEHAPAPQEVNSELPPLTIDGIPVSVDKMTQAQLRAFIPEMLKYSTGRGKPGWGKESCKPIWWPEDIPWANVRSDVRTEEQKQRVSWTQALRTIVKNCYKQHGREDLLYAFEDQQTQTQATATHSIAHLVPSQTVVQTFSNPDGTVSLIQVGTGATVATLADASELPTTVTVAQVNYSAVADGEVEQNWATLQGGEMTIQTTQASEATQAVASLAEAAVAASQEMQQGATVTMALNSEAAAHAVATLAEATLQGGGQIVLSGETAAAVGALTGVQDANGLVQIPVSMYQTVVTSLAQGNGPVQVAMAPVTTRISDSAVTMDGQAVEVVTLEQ
# Sequence of Myc proto-oncogene protein (Homo sapiens) (P01106 whole entry, looked up): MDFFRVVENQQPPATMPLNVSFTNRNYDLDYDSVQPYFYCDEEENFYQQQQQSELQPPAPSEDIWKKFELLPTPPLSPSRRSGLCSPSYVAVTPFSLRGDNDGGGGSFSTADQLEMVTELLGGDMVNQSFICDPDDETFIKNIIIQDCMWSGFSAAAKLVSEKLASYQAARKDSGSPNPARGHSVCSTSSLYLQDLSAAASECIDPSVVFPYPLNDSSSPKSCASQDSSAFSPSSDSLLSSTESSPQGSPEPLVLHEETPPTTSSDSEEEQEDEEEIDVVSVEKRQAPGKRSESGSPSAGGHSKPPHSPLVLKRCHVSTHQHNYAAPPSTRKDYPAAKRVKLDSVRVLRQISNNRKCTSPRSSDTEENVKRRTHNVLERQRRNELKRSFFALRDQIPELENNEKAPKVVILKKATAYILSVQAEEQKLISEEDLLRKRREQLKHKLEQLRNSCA
# Sequence of Cellular tumor antigen p53 (Homo sapiens) (P04637 whole entry, looked up): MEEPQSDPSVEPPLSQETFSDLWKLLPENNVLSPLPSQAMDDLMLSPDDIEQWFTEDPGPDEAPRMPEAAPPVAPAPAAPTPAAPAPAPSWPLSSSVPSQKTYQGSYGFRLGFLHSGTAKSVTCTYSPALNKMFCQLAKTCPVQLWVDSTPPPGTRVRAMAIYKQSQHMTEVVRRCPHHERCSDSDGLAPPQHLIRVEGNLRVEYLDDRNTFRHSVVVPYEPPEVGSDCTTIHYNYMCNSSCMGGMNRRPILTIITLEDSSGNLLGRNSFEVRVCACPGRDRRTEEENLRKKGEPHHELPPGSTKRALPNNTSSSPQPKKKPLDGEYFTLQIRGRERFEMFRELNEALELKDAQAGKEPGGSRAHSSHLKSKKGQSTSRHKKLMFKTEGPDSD
# Sequence of Oxysterols receptor LXR-alpha (Homo sapiens) (Q13133 whole entry, looked up, the tested form may be a part): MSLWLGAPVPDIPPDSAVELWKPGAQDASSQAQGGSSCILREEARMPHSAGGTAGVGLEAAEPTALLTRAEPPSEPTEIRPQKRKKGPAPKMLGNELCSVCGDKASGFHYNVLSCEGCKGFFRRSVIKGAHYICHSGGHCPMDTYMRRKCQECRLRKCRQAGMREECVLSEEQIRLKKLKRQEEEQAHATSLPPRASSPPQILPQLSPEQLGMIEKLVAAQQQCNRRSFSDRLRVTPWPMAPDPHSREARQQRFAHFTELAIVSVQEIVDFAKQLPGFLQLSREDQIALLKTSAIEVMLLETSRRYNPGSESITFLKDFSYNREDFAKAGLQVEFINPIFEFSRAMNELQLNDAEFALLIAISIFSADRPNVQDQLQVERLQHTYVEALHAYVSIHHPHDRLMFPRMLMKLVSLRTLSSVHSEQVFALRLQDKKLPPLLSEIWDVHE
# Sequence of Transcriptional activator Myb (Homo sapiens) (P10242 whole entry, looked up): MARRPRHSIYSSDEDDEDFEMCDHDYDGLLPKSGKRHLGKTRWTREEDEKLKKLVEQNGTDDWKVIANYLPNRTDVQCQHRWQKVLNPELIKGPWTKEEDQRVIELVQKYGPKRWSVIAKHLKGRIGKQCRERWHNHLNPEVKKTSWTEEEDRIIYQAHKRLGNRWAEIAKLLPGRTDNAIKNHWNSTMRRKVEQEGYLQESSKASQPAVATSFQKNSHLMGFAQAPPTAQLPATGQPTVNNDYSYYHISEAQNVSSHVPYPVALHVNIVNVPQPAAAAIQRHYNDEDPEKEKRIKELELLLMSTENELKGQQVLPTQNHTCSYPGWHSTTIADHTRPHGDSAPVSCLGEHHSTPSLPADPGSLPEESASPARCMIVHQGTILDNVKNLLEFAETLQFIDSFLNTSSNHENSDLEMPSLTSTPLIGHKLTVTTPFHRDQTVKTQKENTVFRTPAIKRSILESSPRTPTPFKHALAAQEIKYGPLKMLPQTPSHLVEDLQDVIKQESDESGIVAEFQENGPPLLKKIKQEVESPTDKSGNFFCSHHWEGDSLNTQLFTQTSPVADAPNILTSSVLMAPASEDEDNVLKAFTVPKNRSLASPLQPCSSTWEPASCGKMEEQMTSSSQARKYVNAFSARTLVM
# Sequence of Glucocorticoid receptor (Homo sapiens) (P04150 whole entry, looked up, the tested form may be a part): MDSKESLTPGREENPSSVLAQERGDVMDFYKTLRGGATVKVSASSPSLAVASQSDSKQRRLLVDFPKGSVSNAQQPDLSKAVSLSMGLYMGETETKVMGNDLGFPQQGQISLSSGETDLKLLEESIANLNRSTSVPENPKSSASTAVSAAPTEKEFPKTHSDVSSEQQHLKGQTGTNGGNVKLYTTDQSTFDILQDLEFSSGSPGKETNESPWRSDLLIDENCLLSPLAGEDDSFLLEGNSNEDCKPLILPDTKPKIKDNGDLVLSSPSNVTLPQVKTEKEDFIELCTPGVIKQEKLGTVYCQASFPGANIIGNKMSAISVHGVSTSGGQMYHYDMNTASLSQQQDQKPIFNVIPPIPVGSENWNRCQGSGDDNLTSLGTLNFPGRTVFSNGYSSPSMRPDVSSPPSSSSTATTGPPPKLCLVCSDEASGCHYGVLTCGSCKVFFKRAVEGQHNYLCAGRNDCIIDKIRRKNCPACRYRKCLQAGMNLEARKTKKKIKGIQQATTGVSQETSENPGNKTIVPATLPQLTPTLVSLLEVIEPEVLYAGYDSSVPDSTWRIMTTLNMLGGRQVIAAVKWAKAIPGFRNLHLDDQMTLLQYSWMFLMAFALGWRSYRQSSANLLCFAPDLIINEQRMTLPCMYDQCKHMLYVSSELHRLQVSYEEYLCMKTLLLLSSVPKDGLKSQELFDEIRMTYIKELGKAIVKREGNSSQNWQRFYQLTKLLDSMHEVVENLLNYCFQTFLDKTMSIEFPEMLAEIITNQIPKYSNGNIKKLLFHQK
# Sequence of human Peroxisome Proliferator-activated Receptor alpha (PPARa), PPARA (gene 5465) (Q07869 whole entry, looked up, the tested form may be a part): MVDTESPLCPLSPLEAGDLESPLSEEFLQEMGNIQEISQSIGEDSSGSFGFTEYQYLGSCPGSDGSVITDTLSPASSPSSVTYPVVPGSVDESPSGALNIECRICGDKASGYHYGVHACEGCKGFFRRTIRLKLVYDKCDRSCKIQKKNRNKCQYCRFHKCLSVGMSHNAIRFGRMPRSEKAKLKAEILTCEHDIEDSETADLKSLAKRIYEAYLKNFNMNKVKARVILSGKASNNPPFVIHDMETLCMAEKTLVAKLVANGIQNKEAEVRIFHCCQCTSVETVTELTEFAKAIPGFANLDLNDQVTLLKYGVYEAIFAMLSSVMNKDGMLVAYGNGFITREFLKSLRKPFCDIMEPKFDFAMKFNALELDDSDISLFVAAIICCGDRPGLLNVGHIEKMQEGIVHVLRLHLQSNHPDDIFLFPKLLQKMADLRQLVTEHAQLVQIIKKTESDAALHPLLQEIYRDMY
smiles,measurement,setting,value
O=C1CCC(C2CCCCC2)CC1,outcome,[1],inactive
same,outcome,[2],inactive
same,outcome,[3],inactive
same,outcome,[4],inactive
same,outcome,[5],inactive
same,outcome,[6],inactive
same,AC50,[7],147 µM (active)
same,outcome,[7],inactive
same,outcome,[8],inactive
same,outcome,[9],inactive
same,AC50,[10],187 µM (active)
same,outcome,[10],inactive
same,outcome,[11],inactive
same,AC50,[12],100 µM (active) [middle of 4 runs]
same,outcome,[13],inactive
same,AC50,[14],166 µM (active)
same,outcome,[14],inactive
same,outcome,[15],inactive
same,outcome,[16],inactive
same,outcome,[17],inactive
same,outcome,[18],inactive
same,outcome,[19],inactive
O=C(Nc1ccc(Cl)cc1)Nc1ccc(Cl)c(Cl)c1,outcome,[1],inactive
same,outcome,[2],inactive
same,outcome,[3],inactive
same,outcome,[4],inactive
same,outcome,[5],inactive
same,outcome,[6],inactive
same,outcome,[7],inactive
same,outcome,[8],inactive
same,outcome,[9],inactive
same,outcome,[10],inactive
same,outcome,[11],inactive
same,AC50,[12],6.66 µM (active)
same,AC50,[13],5.12 µM (active)
same,outcome,[14],inactive
same,outcome,[15],inactive
same,AC50,[16],1.89 µM (active)
same,AC50,[17],3.5 µM (active)
same,AC50,[18],2.4 µM (active)
same,outcome,[19],inactive
Clc1ccccc1C(c1ccccc1)(c1ccccc1)n1ccnc1,outcome,[1],inactive
same,outcome,[2],inactive
same,outcome,[5],inactive
same,outcome,[7],inactive
same,outcome,[8],inactive
same,outcome,[9],inactive
same,outcome,[10],inactive
same,outcome,[11],inactive
same,AC50,[12],5.21 µM (active)
same,AC50,[13],11.1 µM (active)
same,outcome,[14],inactive
same,AC50,[15],31 µM (active)
same,AC50,[16],14.8 µM (active)
same,AC50,[17],33.1 µM (active)
same,AC50,[18],31.3 µM (active)
Cc1cn([C@H]2C[C@H](N=[N+]=[N-])[C@@H](CO)O2)c(=O)[nH]c1=O,outcome,[1],inactive
same,outcome,[2],inactive
same,outcome,[4],inactive
same,outcome,[5],inactive
same,outcome,[6],inactive
same,outcome,[7],inactive
same,outcome,[8],inactive
same,outcome,[9],inactive
same,outcome,[10],inactive
same,outcome,[11],inactive
same,outcome,[12],inactive
same,outcome,[13],inactive
same,outcome,[14],inactive
same,outcome,[15],inactive
same,outcome,[16],inactive
same,outcome,[17],inactive
same,outcome,[18],inactive
same,outcome,[19],inactive
O=C1O[C@H]([C@@H](O)CO)C(O)=C1O,outcome,[1],inactive
same,outcome,[3],inactive
same,outcome,[5],inactive
same,outcome,[6],inactive
same,outcome,[20],inactive
same,outcome,[7],inactive
same,outcome,[8],inactive
same,outcome,[9],inactive
same,outcome,[10],inactive
same,outcome,[12],inactive
same,outcome,[13],inactive
same,outcome,[14],inactive
same,outcome,[15],inactive
same,outcome,[16],inactive
same,outcome,[17],inactive
same,outcome,[18],inactive
CCOC(=O)O[C@H](C)OC(=O)c1ccc2c(c1)cc(C(=O)NC1CCN(C(C)C)CC1)n2Cc1cc(-c2ccc(Cl)s2)on1,outcome,[1],inactive
same,outcome,[2],inactive
same,outcome,[5],inactive
same,outcome,[7],inactive
same,outcome,[8],inactive
same,outcome,[9],inactive
same,outcome,[10],inactive
same,outcome,[11],inactive
same,AC50,[12],9.33 µM (active)
same,outcome,[13],inactive
same,outcome,[14],inactive
same,AC50,[15],9.97 µM (active)
same,AC50,[16],6.09 µM (active)
same,AC50,[17],5.69 µM (active)
same,AC50,[18],8.87 µM (active)
same,outcome,[19],inactive
